Measurements reported in ChEMBL document CHEMBL1961873, “Compounds: GSK PKIS; Assays: Nanosyn kinase panel” (2012).

What follows are molecules tested against SRSF protein kinase 3 (Homo sapiens) (UniProt Q9UPE1). Settings: at 1 µM.
Sequence of SRSF protein kinase 3 (Homo sapiens) (Q9UPE1 whole entry): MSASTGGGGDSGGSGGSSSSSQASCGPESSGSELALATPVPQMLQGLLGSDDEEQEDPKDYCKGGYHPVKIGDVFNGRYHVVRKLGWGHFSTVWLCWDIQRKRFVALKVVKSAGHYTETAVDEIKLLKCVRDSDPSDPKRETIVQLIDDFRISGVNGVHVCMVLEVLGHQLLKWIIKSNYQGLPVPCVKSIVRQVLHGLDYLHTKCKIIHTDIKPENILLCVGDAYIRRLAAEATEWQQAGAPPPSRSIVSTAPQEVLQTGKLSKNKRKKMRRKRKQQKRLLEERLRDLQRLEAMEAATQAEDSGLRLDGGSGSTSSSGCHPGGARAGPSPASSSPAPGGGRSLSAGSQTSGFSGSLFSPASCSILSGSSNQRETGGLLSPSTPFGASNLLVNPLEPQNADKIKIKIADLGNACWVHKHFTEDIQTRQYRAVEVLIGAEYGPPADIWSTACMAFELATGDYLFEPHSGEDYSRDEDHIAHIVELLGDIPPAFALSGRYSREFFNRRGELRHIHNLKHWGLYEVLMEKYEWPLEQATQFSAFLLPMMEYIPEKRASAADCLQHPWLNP
`ON=C1CCc2cc(-c3nc(C4CCNCC4)[nH]c3-c3ccncc3)ccc21` gave an inhibition of -2.19%.
With `O=C1Nc2ccc(-c3cccnc3)cc2C1=Cc1cc(Br)c(O)c(Br)c1` the inhibition was 1.95%.
`CCOc1nccc2c1nc(-c1nonc1N)n2CC` gave an inhibition of 4.21%.
With `c1ccc(Cc2nc3ccc(Nc4ncnc5ccccc45)cc3[nH]2)cc1` the inhibition was -0.46%.
With `O=C(Nc1ccc(Oc2ccc3[nH]c(NC(=O)c4ccco4)nc3c2)cc1)Nc1cc(C(F)(F)F)ccc1F` the inhibition was 39.6%.
Molecule `FC(F)(F)c1ccc(-c2nn3ncccc3c2-c2ccnc(Nc3ccc4c(c3)OCCO4)n2)cc1` has an inhibition of 1.12%.
Molecule `COc1cc2ncnc(Nc3ccc(C)c(O)c3)c2cc1OC` has an inhibition of 0.42%.
For `c1ccc(Nc2ncc(-c3ccccc3)o2)cc1`, the inhibition was -0.17%.
For `Cc1ccc(NC(=O)CC2CC2)cc1-c1ccc(C(=O)NCC2CC2)cc1`, the inhibition was 3.16%.
Work on `OCc1ccc(-c2nc(-c3ccccn3)c(-c3ccc4c(c3)OCO4)[nH]2)cc1` yielded an inhibition of -0.15%.
In the case of `Cc1ccc(Nc2ccnc(Nc3cccc(C(N)=O)c3)n2)cc1O`, the inhibition is reported as 7.12%.
For `CN(c1ccc(NC(=O)Nc2ccc(OC(F)(F)F)cc2)cc1)c1ccnc(Nc2cccc(S(N)(=O)=O)c2)n1`, the inhibition was 16.6%.
`CN(C)C(=O)O[C@@H]1CN[C@@H](C#Cc2cc3ncnc(Nc4ccc(OCc5cccc(F)c5)c(Cl)c4)c3s2)C1` was tested, and the inhibition was -1.97%.
In the case of `NS(=O)(=O)c1ccc(Nc2cc(-c3cccc(O)c3)n[nH]2)cc1`, the inhibition is reported as -0.83%.
`Cc1ccc2c(-c3ccnc(Nc4cccc(C(F)(F)F)c4)n3)c(-c3ccccc3)nn2n1` showed an inhibition of -0.19%.
`COC(=O)Nc1nc2cc(Oc3ccc(NC(=O)Nc4cccc(Br)c4)cc3)ccc2[nH]1` was tested, and the inhibition was 1.64%.
For `N#Cc1c(NC(=O)c2ccccc2F)sc2c1CCCC2`, the inhibition was -0.38%.
With `CN(C)CCCn1c(-c2nonc2N)nc2cnccc21` the inhibition was -1.05%.
`NS(=O)(=O)c1ccc(-c2cc3ccncc3cc2OCc2ccccc2)cc1` gave an inhibition of 3.53%.
For `NS(=O)(=O)c1cccc(-c2cc3ccncc3cc2OCc2ccccc2)c1`, the inhibition was -1.61%.
Molecule `N#Cc1cccc(Nc2nccc(-c3cnn4ncccc34)n2)c1` has an inhibition of 3.11%.
Molecule `COc1cccc(-n2nc(C)c3c(N/N=C(\C)c4ccncc4)ncnc32)c1` has an inhibition of -1.75%.
Molecule `Oc1cccc(-c2nc(-c3ccccc3)[nH]c2-c2ccncc2)c1` has an inhibition of 12.3%.
Work on `COc1cccc(-n2ncc3c(N/N=C/c4ccc(C)cc4)ncnc32)c1` yielded an inhibition of 0.15%.
`COc1cccc(-n2ncc3c(N/N=C/c4ccc(S(C)(=O)=O)cc4)ncnc32)c1` showed an inhibition of 1%.
Work on `NC(=O)c1sc(-n2cnc3ccccc32)cc1OCc1ccccc1Br` yielded an inhibition of -0.72%.
Work on `Cc1cc(O)cc(C)c1/C=C/c1cncc(C(=O)N(C)C)c1` yielded an inhibition of 2.35%.
`COc1cc(/C=N/Nc2ncnc3c2cnn3C(C)C)ccc1O` gave an inhibition of -1.29%.
For `NS(=O)(=O)c1ccc(N/N=C2\C(=O)Nc3ccc(Cl)cc32)cc1`, the inhibition was 0.76%.
Molecule `Cc1cc(Cl)cc2c1NC(=O)C2=NNc1ccc(S(N)(=O)=O)cc1` has an inhibition of -0.13%.
For `NC(=O)c1cccc(Nc2nccc(Nc3cccc(F)c3)n2)c1`, the inhibition was -0.91%.
Molecule `COc1cc2ncn(-c3cc(OCc4ccccc4S(C)(=O)=O)c(C#N)s3)c2cc1OC` has an inhibition of 1.49%.
With `CCS(=O)(=O)c1ccc(OC)c(Nc2ncc(-c3cccc(OC)c3)o2)c1` the inhibition was 0.2%.
Work on `CS(=O)(=O)Nc1cccc(-c2ccc3c(NC(=O)C4CC4)n[nH]c3c2)c1` yielded an inhibition of -0.78%.

Each molecule was assayed against Mitogen-activated protein kinase 14 (Homo sapiens) (UniProt Q16539). Settings: at 0.1 µM.
Sequence of Mitogen-activated protein kinase 14 (Homo sapiens) (Q16539 whole entry): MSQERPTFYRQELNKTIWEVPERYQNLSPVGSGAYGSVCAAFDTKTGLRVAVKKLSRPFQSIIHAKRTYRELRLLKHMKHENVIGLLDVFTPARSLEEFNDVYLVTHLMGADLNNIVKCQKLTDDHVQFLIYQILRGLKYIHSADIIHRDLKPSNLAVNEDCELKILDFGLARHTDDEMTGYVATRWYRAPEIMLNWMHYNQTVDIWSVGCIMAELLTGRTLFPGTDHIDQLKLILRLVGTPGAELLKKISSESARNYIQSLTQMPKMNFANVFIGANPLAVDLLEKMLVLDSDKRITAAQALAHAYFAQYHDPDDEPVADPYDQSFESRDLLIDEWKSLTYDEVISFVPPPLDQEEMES
With `ON=C1CCc2cc(-c3nc(C4CCNCC4)[nH]c3-c3ccncc3)ccc21` the inhibition was 25.4%.
In the case of `O=C1Nc2ccc(-c3cccnc3)cc2C1=Cc1cc(Br)c(O)c(Br)c1`, the inhibition is reported as 5.87%.
Work on `CCOc1nccc2c1nc(-c1nonc1N)n2CC` yielded an inhibition of -6.67%.
With `c1ccc(Cc2nc3ccc(Nc4ncnc5ccccc45)cc3[nH]2)cc1` the inhibition was 6.98%.
With `O=C(Nc1ccc(Oc2ccc3[nH]c(NC(=O)c4ccco4)nc3c2)cc1)Nc1cc(C(F)(F)F)ccc1F` the inhibition was 4.66%.
For `FC(F)(F)c1ccc(-c2nn3ncccc3c2-c2ccnc(Nc3ccc4c(c3)OCCO4)n2)cc1`, the inhibition was 17.1%.
With `COc1cc2ncnc(Nc3ccc(C)c(O)c3)c2cc1OC` the inhibition was 5.71%.
`c1ccc(Nc2ncc(-c3ccccc3)o2)cc1` showed an inhibition of 9.09%.
`Cc1ccc(NC(=O)CC2CC2)cc1-c1ccc(C(=O)NCC2CC2)cc1` was tested, and the inhibition was 29.7%.
`OCc1ccc(-c2nc(-c3ccccn3)c(-c3ccc4c(c3)OCO4)[nH]2)cc1` was tested, and the inhibition was 4.43%.
With `Cc1ccc(Nc2ccnc(Nc3cccc(C(N)=O)c3)n2)cc1O` the inhibition was 4.41%.
For `CN(c1ccc(NC(=O)Nc2ccc(OC(F)(F)F)cc2)cc1)c1ccnc(Nc2cccc(S(N)(=O)=O)c2)n1`, the inhibition was 4.8%.
`CN(C)C(=O)O[C@@H]1CN[C@@H](C#Cc2cc3ncnc(Nc4ccc(OCc5cccc(F)c5)c(Cl)c4)c3s2)C1` was tested, and the inhibition was 5.64%.
Work on `NS(=O)(=O)c1ccc(Nc2cc(-c3cccc(O)c3)n[nH]2)cc1` yielded an inhibition of 4.9%.
In the case of `Cc1ccc2c(-c3ccnc(Nc4cccc(C(F)(F)F)c4)n3)c(-c3ccccc3)nn2n1`, the inhibition is reported as 37.5%.
Molecule `COC(=O)Nc1nc2cc(Oc3ccc(NC(=O)Nc4cccc(Br)c4)cc3)ccc2[nH]1` has an inhibition of 7.25%.
Molecule `N#Cc1c(NC(=O)c2ccccc2F)sc2c1CCCC2` has an inhibition of -1.85%.
Molecule `CN(C)CCCn1c(-c2nonc2N)nc2cnccc21` has an inhibition of 5.93%.
In the case of `NS(=O)(=O)c1ccc(-c2cc3ccncc3cc2OCc2ccccc2)cc1`, the inhibition is reported as 7.07%.
`NS(=O)(=O)c1cccc(-c2cc3ccncc3cc2OCc2ccccc2)c1` showed an inhibition of 2.47%.
`N#Cc1cccc(Nc2nccc(-c3cnn4ncccc34)n2)c1` gave an inhibition of 3.74%.
`COc1cccc(-n2nc(C)c3c(N/N=C(\C)c4ccncc4)ncnc32)c1` showed an inhibition of 1.46%.
`Oc1cccc(-c2nc(-c3ccccc3)[nH]c2-c2ccncc2)c1` gave an inhibition of 34.9%.
`COc1cccc(-n2ncc3c(N/N=C/c4ccc(C)cc4)ncnc32)c1` gave an inhibition of 6.95%.
Molecule `COc1cccc(-n2ncc3c(N/N=C/c4ccc(S(C)(=O)=O)cc4)ncnc32)c1` has an inhibition of -3.8%.
For `NC(=O)c1sc(-n2cnc3ccccc32)cc1OCc1ccccc1Br`, the inhibition was 8.45%.
`Cc1cc(O)cc(C)c1/C=C/c1cncc(C(=O)N(C)C)c1` showed an inhibition of 5.83%.
`COc1cc(/C=N/Nc2ncnc3c2cnn3C(C)C)ccc1O` showed an inhibition of 1.82%.
`NS(=O)(=O)c1ccc(N/N=C2\C(=O)Nc3ccc(Cl)cc32)cc1` showed an inhibition of 0.03%.
With `Cc1cc(Cl)cc2c1NC(=O)C2=NNc1ccc(S(N)(=O)=O)cc1` the inhibition was -2.89%.
With `NC(=O)c1cccc(Nc2nccc(Nc3cccc(F)c3)n2)c1` the inhibition was 2.29%.
Work on `COc1cc2ncn(-c3cc(OCc4ccccc4S(C)(=O)=O)c(C#N)s3)c2cc1OC` yielded an inhibition of 4.48%.
Molecule `CCS(=O)(=O)c1ccc(OC)c(Nc2ncc(-c3cccc(OC)c3)o2)c1` has an inhibition of 4.78%.
With `CS(=O)(=O)Nc1cccc(-c2ccc3c(NC(=O)C4CC4)n[nH]c3c2)c1` the inhibition was -1.33%.
